Results reported in article PMC12701074.

Columns and labels:
Histone H4 = Histone H4 (UniProt P62805); experiment: cross-linking mass spectrometry
Histone H1.4 = Histone H1.4 (UniProt P10412); experiment: cross-link between two proteins; cross-linking mass spectrometry
Protein RCC2 = Protein RCC2 (UniProt Q9P258); experiment: as above
[1] = target: Beta-actin-like protein 2 (UniProt Q562R1); experiment: as above
[2] = target: Elongation factor 1-alpha 1 (UniProt P68104); experiment: as above
Histone H2B type 1-B = Histone H2B type 1-B (UniProt P33778); experiment: as above
Histone H2B type 1-L = Histone H2B type 1-L (UniProt Q99880); experiment: as above
[3] = target: Large ribosomal subunit protein eL8 (UniProt P62424); experiment: as above
Nucleolin = Nucleolin (UniProt P19338); experiment: as above
Tubulin beta-2B chain = Tubulin beta-2B chain (UniProt Q9BVA1); experiment: as above
Tubulin beta-3 chain = Tubulin beta-3 chain (UniProt Q13509); experiment: as above
Tubulin beta-4B chain = Tubulin beta-4B chain (UniProt P68371); experiment: as above
Chain of Tubulin beta-4B chain (P68371 whole entry): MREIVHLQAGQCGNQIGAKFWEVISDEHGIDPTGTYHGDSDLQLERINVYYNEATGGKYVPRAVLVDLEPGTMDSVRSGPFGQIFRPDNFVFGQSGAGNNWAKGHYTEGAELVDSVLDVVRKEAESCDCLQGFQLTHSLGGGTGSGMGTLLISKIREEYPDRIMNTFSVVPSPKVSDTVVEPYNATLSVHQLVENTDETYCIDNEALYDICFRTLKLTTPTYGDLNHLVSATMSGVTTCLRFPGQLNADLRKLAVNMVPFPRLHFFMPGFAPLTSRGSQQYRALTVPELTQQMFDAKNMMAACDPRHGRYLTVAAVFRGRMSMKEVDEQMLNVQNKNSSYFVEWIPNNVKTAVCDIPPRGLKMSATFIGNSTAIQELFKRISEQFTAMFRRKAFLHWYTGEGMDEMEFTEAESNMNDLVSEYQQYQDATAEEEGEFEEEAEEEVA

Chain of Glyceraldehyde-3-phosphate dehydrogenase, P04406 (P04406 whole entry): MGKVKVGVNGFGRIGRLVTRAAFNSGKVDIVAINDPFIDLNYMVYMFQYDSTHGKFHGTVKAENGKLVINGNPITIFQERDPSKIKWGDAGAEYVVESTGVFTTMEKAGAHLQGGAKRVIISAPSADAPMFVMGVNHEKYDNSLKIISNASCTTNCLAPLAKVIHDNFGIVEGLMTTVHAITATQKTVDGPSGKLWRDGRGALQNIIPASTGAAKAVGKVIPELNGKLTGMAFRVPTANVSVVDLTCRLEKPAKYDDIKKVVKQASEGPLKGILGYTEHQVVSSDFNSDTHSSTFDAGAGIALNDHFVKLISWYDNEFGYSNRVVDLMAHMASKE
Chain of Protein RCC2 (Q9P258 whole entry): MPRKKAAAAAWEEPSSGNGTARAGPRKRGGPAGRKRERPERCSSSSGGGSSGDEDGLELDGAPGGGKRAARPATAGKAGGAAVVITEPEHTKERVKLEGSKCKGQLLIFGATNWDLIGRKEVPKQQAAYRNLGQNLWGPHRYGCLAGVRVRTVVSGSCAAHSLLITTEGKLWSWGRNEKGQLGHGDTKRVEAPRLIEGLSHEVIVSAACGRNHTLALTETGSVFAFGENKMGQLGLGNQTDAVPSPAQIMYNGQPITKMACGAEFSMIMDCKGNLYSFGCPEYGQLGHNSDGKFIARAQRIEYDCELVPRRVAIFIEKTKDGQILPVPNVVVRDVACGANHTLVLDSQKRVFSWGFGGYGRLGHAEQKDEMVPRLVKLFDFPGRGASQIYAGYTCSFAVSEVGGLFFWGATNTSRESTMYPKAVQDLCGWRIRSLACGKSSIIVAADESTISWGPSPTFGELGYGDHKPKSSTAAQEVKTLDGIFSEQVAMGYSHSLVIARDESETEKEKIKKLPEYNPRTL
Chain of Tubulin beta-3 chain (Q13509 whole entry): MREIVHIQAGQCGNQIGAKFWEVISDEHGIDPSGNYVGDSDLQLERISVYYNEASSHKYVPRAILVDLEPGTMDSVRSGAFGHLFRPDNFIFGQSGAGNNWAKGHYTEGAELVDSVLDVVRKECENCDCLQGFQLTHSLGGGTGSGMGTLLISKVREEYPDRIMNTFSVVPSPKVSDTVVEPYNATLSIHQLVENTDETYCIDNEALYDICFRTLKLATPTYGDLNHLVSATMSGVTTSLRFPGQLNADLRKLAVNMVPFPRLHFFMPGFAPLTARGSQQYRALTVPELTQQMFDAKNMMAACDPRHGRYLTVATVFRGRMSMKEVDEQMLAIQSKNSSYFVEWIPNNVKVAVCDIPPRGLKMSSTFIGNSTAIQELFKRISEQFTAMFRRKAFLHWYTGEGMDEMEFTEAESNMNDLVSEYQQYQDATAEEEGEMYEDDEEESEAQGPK
Chain of Tubulin beta-2B chain (Q9BVA1 whole entry): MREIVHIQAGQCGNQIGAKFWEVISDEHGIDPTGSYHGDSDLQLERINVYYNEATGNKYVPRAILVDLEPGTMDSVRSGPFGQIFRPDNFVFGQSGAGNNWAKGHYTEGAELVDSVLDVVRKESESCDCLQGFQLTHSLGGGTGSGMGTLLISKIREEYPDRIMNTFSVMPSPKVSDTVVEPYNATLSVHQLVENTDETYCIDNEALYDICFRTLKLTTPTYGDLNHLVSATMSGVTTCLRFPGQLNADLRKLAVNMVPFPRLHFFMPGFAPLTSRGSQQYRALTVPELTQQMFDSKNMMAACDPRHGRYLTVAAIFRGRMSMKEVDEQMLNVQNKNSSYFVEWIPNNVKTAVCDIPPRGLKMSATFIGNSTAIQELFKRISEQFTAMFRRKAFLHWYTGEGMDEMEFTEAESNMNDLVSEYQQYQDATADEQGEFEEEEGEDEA
Chain of Beta-actin-like protein 2 (Q562R1 whole entry): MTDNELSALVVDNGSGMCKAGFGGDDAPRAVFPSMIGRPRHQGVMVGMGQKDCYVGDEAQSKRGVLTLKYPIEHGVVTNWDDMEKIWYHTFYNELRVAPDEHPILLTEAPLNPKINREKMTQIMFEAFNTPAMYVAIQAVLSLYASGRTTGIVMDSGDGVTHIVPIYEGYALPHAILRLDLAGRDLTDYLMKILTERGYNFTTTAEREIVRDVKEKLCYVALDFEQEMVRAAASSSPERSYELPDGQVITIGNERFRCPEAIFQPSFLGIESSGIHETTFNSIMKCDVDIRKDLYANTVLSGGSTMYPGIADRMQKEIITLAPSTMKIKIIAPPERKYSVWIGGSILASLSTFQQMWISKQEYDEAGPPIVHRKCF
Chain of Nucleolin (P19338 whole entry): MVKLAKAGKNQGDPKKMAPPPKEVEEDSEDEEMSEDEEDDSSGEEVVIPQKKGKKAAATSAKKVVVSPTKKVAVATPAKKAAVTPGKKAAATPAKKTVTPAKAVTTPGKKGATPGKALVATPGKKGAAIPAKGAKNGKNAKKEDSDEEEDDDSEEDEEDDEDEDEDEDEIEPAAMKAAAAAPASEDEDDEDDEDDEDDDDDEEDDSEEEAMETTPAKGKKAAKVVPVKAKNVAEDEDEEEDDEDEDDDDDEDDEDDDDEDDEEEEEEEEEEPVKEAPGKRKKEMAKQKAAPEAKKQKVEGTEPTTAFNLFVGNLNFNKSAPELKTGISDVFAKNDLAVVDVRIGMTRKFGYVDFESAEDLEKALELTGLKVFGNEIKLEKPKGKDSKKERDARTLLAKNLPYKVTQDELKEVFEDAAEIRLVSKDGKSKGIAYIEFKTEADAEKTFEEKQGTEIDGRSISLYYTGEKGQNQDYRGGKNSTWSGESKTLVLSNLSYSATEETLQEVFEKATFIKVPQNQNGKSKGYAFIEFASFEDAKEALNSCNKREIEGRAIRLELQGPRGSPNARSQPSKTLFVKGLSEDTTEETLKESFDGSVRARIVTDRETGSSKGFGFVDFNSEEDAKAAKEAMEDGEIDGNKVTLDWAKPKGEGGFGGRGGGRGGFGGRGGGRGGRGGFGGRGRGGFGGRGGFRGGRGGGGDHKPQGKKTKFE
Chain of Elongation factor 1-alpha 1 (P68104 whole entry): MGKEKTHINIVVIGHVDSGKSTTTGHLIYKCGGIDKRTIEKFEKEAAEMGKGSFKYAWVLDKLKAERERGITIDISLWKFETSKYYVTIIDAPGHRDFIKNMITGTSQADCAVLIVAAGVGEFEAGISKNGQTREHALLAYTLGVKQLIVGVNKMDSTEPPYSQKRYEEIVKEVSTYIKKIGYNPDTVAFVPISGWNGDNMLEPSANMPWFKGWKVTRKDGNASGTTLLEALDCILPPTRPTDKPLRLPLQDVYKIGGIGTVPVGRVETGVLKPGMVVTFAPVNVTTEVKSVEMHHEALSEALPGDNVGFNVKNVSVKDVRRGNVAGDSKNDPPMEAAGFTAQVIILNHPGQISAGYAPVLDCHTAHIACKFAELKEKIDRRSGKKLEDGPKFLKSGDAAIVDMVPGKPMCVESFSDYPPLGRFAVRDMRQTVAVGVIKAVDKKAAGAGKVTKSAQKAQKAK
Chain of ATP-dependent RNA helicase A, Q08211 (Q08211 whole entry): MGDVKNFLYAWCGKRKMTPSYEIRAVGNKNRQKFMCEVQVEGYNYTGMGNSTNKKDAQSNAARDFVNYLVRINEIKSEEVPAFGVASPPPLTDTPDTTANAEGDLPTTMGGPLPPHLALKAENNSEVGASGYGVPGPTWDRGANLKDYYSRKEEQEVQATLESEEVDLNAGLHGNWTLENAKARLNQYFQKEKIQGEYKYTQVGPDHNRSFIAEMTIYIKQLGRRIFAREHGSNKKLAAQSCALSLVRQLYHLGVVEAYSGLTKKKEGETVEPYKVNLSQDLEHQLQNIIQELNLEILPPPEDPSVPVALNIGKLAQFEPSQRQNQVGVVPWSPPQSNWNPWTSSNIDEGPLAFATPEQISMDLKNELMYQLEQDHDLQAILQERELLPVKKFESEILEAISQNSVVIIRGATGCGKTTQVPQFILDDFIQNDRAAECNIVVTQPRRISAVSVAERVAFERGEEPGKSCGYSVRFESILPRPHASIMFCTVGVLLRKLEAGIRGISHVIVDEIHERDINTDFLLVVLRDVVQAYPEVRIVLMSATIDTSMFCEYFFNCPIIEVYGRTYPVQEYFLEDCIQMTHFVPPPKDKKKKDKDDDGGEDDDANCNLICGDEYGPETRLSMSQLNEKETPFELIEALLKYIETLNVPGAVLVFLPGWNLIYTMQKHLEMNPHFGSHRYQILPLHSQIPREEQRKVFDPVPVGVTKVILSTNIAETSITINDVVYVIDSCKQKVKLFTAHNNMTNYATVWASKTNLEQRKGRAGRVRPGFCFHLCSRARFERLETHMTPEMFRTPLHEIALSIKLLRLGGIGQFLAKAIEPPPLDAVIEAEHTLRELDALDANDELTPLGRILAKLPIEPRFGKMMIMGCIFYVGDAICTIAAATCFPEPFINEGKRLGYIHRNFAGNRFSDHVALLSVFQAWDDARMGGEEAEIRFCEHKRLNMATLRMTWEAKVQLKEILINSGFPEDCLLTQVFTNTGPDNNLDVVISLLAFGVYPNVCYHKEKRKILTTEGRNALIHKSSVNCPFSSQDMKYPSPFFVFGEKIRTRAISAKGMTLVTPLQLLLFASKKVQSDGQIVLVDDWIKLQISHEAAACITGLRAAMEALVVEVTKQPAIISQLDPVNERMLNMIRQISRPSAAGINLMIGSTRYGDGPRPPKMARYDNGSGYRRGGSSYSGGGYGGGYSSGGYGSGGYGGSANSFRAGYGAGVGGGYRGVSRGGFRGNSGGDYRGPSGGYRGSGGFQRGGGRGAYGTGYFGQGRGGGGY

What does the source list for High mobility group protein B1, P09429?
listed as a hit (Histone H4): yes; listed as a hit (Histone H1.4): yes; listed as a hit (Protein RCC2): yes

How did the “listed as a hit” value [1] turn out when Destrin, P60981 was run?
The value was “yes”.

With “Fructose-bisphosphate aldolase A, P04075” as the substance, how does the “listed as a hit” value [2] read?
Its value is “yes”.

And the “listed as a hit” value (Histone H2B type 1-B)?
Its value is “yes”.

ATP-dependent RNA helicase A, Q08211 was tested. Which “listed as a hit” value (Histone H2B type 1-L) did it give?
Its value is “yes”.

“Heterogeneous nuclear ribonucleoprotein D-like, O14979” was tested. Which “listed as a hit” value (Histone H2B type 1-L) did it give?
The value was “yes”.

Which “listed as a hit” value [3] does the source give for Histone H1.3, P16402 here?
Its value is “yes”.

Which “listed as a hit” value (Nucleolin) does the source give for “Macrophage migration inhibitory factor, P14174” here?
The value was “yes”.

Which results are given for Tubulin beta-4B chain, P68371?
listed as a hit (Tubulin beta-2B chain): yes; listed as a hit (Tubulin beta-3 chain): yes

For Tubulin beta chain, P07437, which “listed as a hit” value (Tubulin beta-4B chain) is on record?
The value was “yes”.

For “Glyceraldehyde-3-phosphate dehydrogenase, P04406”, which “listed as a hit” value (Tubulin beta-4B chain) is on record?
Its value is “yes”.
